# Measurements: PubChem BioAssay
# Experiment: binders of probe aFGF2 on microarray, primary screen, stem cell growth factor project, biochemical, small-molecule microarray, fluorescence 635/667 (AID 1067);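 also: measures binding of biotinylated aFGF2 protein to printed compounds on slides; z-score merges feature fluorescence and signal-to-noise across triplicate slides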
# Conditions: higher = more signal
row,Compound,composite z-score
1,O=C1C2C=CC(C(O)c3ccc([N+](=O)[O-])cc3)N(Nc3ccccc3)C2C(=O)N1c1ccccc1 (stereo not given),0.0589
2,CC(=O)NCCCC[C@@H]1NC(=O)[C@H]2C[C@@H](C(=O)NCCCCCC[N+](C)(C)C)[C@@H](c3ccc(O)cc3)N2C1=O,-0.144
3,CCCC[C@H]1OB(O)C[C@H]2C1=C(COC)C[C@H]1C(=O)C=CC(=O)[C@H]12,-0.0582
4,C[C@@H](OCc1ccccc1)C1NC(=O)[C@@]23C(=O)N[C@@H](Cc4ccccc4)C2[C@H](C)[C@@]2(C)O[C@H]2C3/C=C/C/C=C\CNC(=O)[C@H](Cc2ccccc2)NC1=O (stereo not given in full),-0.199
5,C=CCC(OC(C)=O)[C@@H]1[C@@H](N(Cc2ccc(-c3cccc(C(F)(F)F)c3)o2)C(=O)c2cccc3ccccc23)c2cc(OCCCO)ccc2N1C(=O)c1ccc2ccccc2c1 (stereo not given in full),-0.0909
6,COCCn1c(C(=O)N2CCCC2)cc2c1C[C@H]1CN(C(=O)c3ccccc3)[C@@](Cc3ccccc3)(C(=O)OC)[C@@H]21,0.576
7,C=CC[C@@]12N=C(c3ccc(OCCCO)cc3)O[C@@H]1c1ccccc1N(Cc1ccccc1)C2=O,0.302
8,C[C@]1(C(=O)NCC(F)(F)F)c2ccccc2C(=O)N(Cc2ccc(OC(F)(F)F)cc2)[C@H]1c1ccc(CO)cc1,-0.0757
9,O=C1N(CCS(=O)(=O)c2ccccc2)c2ccccc2[C@@H]2OC(c3ccc(OCCCO)cc3)=N[C@]12CCS(=O)(=O)c1ccccc1,0.0069
10,CN(C)CCCC[C@@H]1NC(=O)[C@@H]2C[C@H](C(=O)NCCCCCCNC(=O)CS)[C@H](c3cccc(OCCO)c3)N2C1=O,-0.0621
11,[N-]=[N+]=Nc1ccccc1[C@@H]1OC(c2ccc(OCCCO)cc2)=N[C@]1(Cc1ccccc1)C(N)=O,-0.0543
12,C=CC[C@]1(C(=O)N(C)C)COC(c2ccc(OCCCO)cc2)=N1,0.23
13,O=C1O[C@@H](c2ccccc2)[C@@H](c2ccccc2)N2[C@@H](c3ccc(O)cc3)[C@]3(C(=O)Nc4ccc(C#CC5=CCCCC5)cc43)[C@@H](C(=O)N3CCCCCCC3)[C@H]12,0.347
14,CCCCC(=C=CC[C@@H](O)c1cccc(OCCO)c1)C[C@@H](O)COCc1ccccc1,-0.174
15,[N-]=[N+]=NCc1ccccc1C[C@]1(C(=O)O)COC(c2ccc(OCCCO)cc2)=N1,-0.0213
16,COC(=O)[C@]1(CO)N=C(c2ccc(OCCCO)cc2)O[C@@H]1c1ccccc1CN=[N+]=[N-],-0.155
17,COc1ccc(NN2C(C(O)c3cc(C(F)(F)F)cc(C(F)(F)F)c3)C=CC3C(=O)N(C4CCCCC4)C(=O)C32)cc1 (stereo not given),0.483
18,CN(C)CCCC[C@@H]1NC(=O)[C@H]2C[C@@H](C(=O)NCc3ccc(F)cc3)[C@@H](c3ccc(O)cc3)N2C1=O,-0.0904

row,Compound,composite z-score
1,CCCC=C(CCC)[C@@H](NC(=O)c1ccccc1)c1ccc(C(=O)OC)cc1,0.502
2,C=CCC(OC(C)=O)[C@@H]1[C@@H](N(Cc2cccc3ccccc23)C(=O)c2cccc3ccccc23)c2cc(OCCCO)ccc2N1C(=O)Cc1ccc2ccccc2c1 (stereo not given in full),-0.116
3,C=C(COC)/C(=C/C[C@@H](OC(C)=O)c1ccccc1OCCO)c1cc(C(=O)OC)ccc1OC,-0.116
4,CO[C@H]1O[C@H](CO)[C@@H](OC(=O)Nc2ccc(C(F)(F)F)cc2)[C@H](OC(=O)Nc2ccccc2-c2ccccc2)[C@@H]1OC(=O)Nc1ccccc1-c1ccccc1,-0.0262
5,CCOC(=O)C[C@H]1[C@H](OC(=O)c2ccc(-c3ccccc3)cc2)[C@@H](NC(=O)CC(C)C)c2cc(OCCCO)ccc2N1C(=O)Cc1ccc(OC)cc1,-0.0131
6,CCOC(=O)C[C@H]1[C@H](OC(=O)c2cc3ccccc3oc2=O)[C@@H](NC(=O)C2CCCCC2)c2cc(OCCCO)ccc2N1C(=O)Cc1ccc(OC)cc1,0.0066
7,N#Cc1ccc(C(O)C2C=CC3C(=O)NC(=O)C3N2Nc2ccccn2)cc1 (stereo not given),-0.0692
8,O=C1C2C=CC(C(O)c3cccs3)N(Nc3ccccc3)C2C(=O)N1c1ccccc1 (stereo not given),-0.0459
9,COC(=O)[C@@]1(Cc2ccc(OC)cc2)[C@H]2c3cc(C(=O)N4CCCC4)n(CCc4ccc(OC)c(Br)c4)c3C[C@H]2CN1C(=O)c1ccccc1,0.159
10,CO[C@H]1O[C@H](CO)[C@@H](OC(=O)Nc2ccc(C(F)(F)F)cc2)[C@H](OC(=O)Nc2ccccc2-c2ccccc2)[C@H]1OC(=O)Nc1ccccc1-c1ccccc1,0.0276
11,CCOC(=O)C1=C(C(=O)OCC)N(S(=O)(=O)CC[Si](C)(C)C)[C@H](c2ccccc2)CC1,-0.0066
12,CC(C)C(=C=CC[C@@H](O)c1ccccc1OCCO)C[C@@H](O)c1cc(Cl)cc(Cl)c1O,-0.076
13,COc1ccc(C#Cc2ccc3c(c2)[C@]2(C(=O)N3)[C@H](C(=O)Nc3nc4ccccc4s3)[C@H]3C(=O)O[C@H](c4ccccc4)[C@H](c4ccccc4)N3[C@@H]2c2ccc(OCCO)cc2)cc1,0.0015
14,CC(=O)n1cc(C(O)C2C=CC3C(=O)N(c4ccccc4)C(=O)C3N2Nc2ccccc2F)c2ccccc21 (stereo not given),-0.0757
15,COCCOC(=O)N1C(=O)[C@@]2(c3cc(C#CC4(O)CCCCCC4)ccc31)[C@H](c1ccc(OCCO)cc1)N1[C@H](c3ccccc3)[C@H](c3ccccc3)OC(=O)[C@H]1[C@@H]2C(N)=O,0.014
16,COc1cc2c(cc1O)C(c1ccc(CN3CCCC3)cc1)N(Cc1ccc([N+](=O)[O-])o1)CC2 (stereo not given),-0.158
17,COc1ccc(CCNC(=O)[C@@]2(C)c3ccccc3C(=O)N(Cc3cc(C(F)(F)F)cc(C(F)(F)F)c3)[C@H]2c2ccc(CO)cc2)cc1,0.383
